Where “and” joins values, the source holds several entries; their conditions need not be identical. Equal values may be shown once. Out of some 5,500 compounds screened, about 2,000 (36%) were called active. Inconclusive results (about 18%) are left out. The list shows a part of the results. Values without a mark were called inactive. No stated cut-off is given here; in the data, active means normalized growth mostly below about 0.91 (no sharp cut-off); inconclusive means no clear call, values can overlap the other calls; inactive means mostly above about 0.92.
Test: chemical genetic growth profiling, strain panel (AID 1159580);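 further: tested at 20 µM; growth read once vehicle control cultures reached saturation at 30 °C; 1 = growth at the plate median or of vehicle wells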
Details: S. cerevisiae deletion strains, growth OD

COc1ccc([C@H]2COc3c(ccc(O)c3OC)C2)c(OC)c1O
normalized growth (locus YAL021C, strain ccr4, stronger effect = lower value): 0.984
normalized growth (locus YAL026C, strain drs2, stronger effect = lower value): 0.975
normalized growth (locus YAL030W, strain snc1, stronger effect = lower value): 0.992
normalized growth (locus YBL061C, strain skt5, stronger effect = lower value): 0.989
normalized growth (locus YBR009C, strain hhf1, stronger effect = lower value): 0.976
normalized growth (locus YBR021W, strain FUR4, stronger effect = lower value): 1.11
normalized growth (locus YBR023C, strain chs3, stronger effect = lower value): 0.985
normalized growth (locus YBR171W, strain sec66, stronger effect = lower value): 0.969
normalized growth (locus YBR229C, strain ROT2, stronger effect = lower value): 0.947
normalized growth (locus YBR231C, strain swc5, stronger effect = lower value): 0.988
normalized growth (locus YBR279W, strain paf1, stronger effect = lower value): 0.984
normalized growth (locus YCL011C, strain gbp2, stronger effect = lower value): 0.972
normalized growth (locus YCL016C, strain dcc1, stronger effect = lower value): 0.989
normalized growth (locus YCL029C, strain bik1, stronger effect = lower value): 0.993
normalized growth (locus YCL061C, strain MRC1, stronger effect = lower value): 0.968
normalized growth (locus YCL069W, strain vba3, stronger effect = lower value): 0.988
normalized growth (locus YCR088W, strain abp1, stronger effect = lower value): 0.984
normalized growth (locus YDL005C, strain med2, stronger effect = lower value): 0.975
normalized growth (locus YDL035C, strain GPR1, stronger effect = lower value): 0.998
normalized growth (locus YDL040C, strain nat1, stronger effect = lower value): 0.991
normalized growth (locus YDL074C, strain BRE1, stronger effect = lower value): 1.02
normalized growth (locus YDL101C, strain DUN1, stronger effect = lower value): 0.978
normalized growth (locus YDL185W, strain tfp1, stronger effect = lower value): 0.946
normalized growth (locus YDL192W, strain arf1, stronger effect = lower value): 0.971
normalized growth (locus YDR001C, strain nth1, stronger effect = lower value): 0.986
normalized growth (locus YDR069C, strain doa4, stronger effect = lower value): 0.979
normalized growth (locus YDR101C, strain arx1, stronger effect = lower value): 0.969
normalized growth (locus YDR137W, strain rgp1, stronger effect = lower value): 0.828 (active)
normalized growth (locus YDR159W, strain sac3, stronger effect = lower value): 0.974
normalized growth (locus YDR162C, strain NBP2, stronger effect = lower value): 0.943
normalized growth (locus YDR195W, strain ref2): 1
normalized growth (locus YDR297W, strain sur2, stronger effect = lower value): 0.98
normalized growth (locus YDR318W, strain mcm21, stronger effect = lower value): 0.986
normalized growth (locus YDR334W, strain swr1, stronger effect = lower value): 0.962
normalized growth (locus YDR335W, strain msn5, stronger effect = lower value): 0.98
normalized growth (locus YDR388W, stronger effect = lower value): 0.995
normalized growth (locus YDR392W, strain spt3, stronger effect = lower value): 0.926
normalized growth (locus YDR502C, strain sam2, stronger effect = lower value): 0.977
normalized growth (locus YEL003W, strain gim4, stronger effect = lower value): 0.976
normalized growth (locus YEL037C, strain rad23, stronger effect = lower value): 0.992
normalized growth (locus YEL061C, strain CIN8 (second series), stronger effect = lower value): 0.973
normalized growth (locus YEL061C, strain CIN8, stronger effect = lower value): 0.985
normalized growth (locus YER015W, strain faa2, stronger effect = lower value): 0.989
normalized growth (locus YER016W, strain bim1, stronger effect = lower value): 0.983
normalized growth (locus YER110C, stronger effect = lower value): 0.962
normalized growth (locus YER111C, strain swi4, stronger effect = lower value): 0.983
normalized growth (locus YER155C, strain BEM2 (second series), stronger effect = lower value): 0.988
normalized growth (locus YER155C, strain BEM2, stronger effect = lower value): 1.01
normalized growth (locus YER167W, strain BCK2, stronger effect = lower value): 1
normalized growth (locus YFR010W, strain ubp6, stronger effect = lower value): 0.957
normalized growth (locus YGL078C, strain dbp3, stronger effect = lower value): 0.978
normalized growth (locus YGL086W, strain mad1, stronger effect = lower value): 0.994
normalized growth (locus YGL167C, strain pmr1, stronger effect = lower value): 0.981
normalized growth (locus YGL173C, strain kem1, stronger effect = lower value): 0.977
normalized growth (locus YGL227W, strain vid30, stronger effect = lower value): 0.988
normalized growth (locus YGL240W, strain doc1, stronger effect = lower value): 0.978
normalized growth (locus YGL248W, strain PDE1, stronger effect = lower value): 0.985
normalized growth (locus YGL253W, strain hxk2, stronger effect = lower value): 0.997
normalized growth (locus YGR078C, strain PAC10, stronger effect = lower value): 0.989
normalized growth (locus YGR135W, strain pre9, stronger effect = lower value): 0.986
normalized growth (locus YGR229C, strain SMI1, stronger effect = lower value): 0.987
normalized growth (locus YGR252W, strain gcn5, stronger effect = lower value): 1.03
normalized growth (locus YHR013C, strain ard1, stronger effect = lower value): 0.978
normalized growth (locus YHR027C, strain rpn1, stronger effect = lower value): 0.978
normalized growth (locus YHR030C, strain SLT2, stronger effect = lower value): 1
normalized growth (locus YHR079C, strain IRE1 (second series), stronger effect = lower value): 0.997
normalized growth (locus YHR079C, strain IRE1, stronger effect = lower value): 1.02
normalized growth (locus YHR094C, strain hxt1, stronger effect = lower value): 0.98
normalized growth (locus YHR129C, strain ARP1, stronger effect = lower value): 1.01
normalized growth (locus YHR142W, strain chs7, stronger effect = lower value): 0.968
normalized growth (locus YHR200W, strain rpn10, stronger effect = lower value): 0.967
normalized growth (locus YIL066C, strain RNR3, stronger effect = lower value): 0.975
normalized growth (locus YIL073C, strain SPO22, stronger effect = lower value): 0.924
normalized growth (locus YIL125W, strain kgd1, stronger effect = lower value): 0.987
normalized growth (locus YIR030C, strain dcg1, stronger effect = lower value): 1
normalized growth (locus YJL092W, strain hpr5, stronger effect = lower value): 0.977
normalized growth (locus YJL095W, strain BCK1 (second series), stronger effect = lower value): 0.995
normalized growth (locus YJL095W, strain BCK1, stronger effect = lower value): 0.98 and 1.03
normalized growth (locus YJL115W, strain asf1, stronger effect = lower value): 0.967
normalized growth (locus YJL129C, strain trk1, stronger effect = lower value): 0.977
normalized growth (locus YJL134W, strain LCB3, stronger effect = lower value): 0.994
normalized growth (locus YJL154C, strain vps35, stronger effect = lower value): 0.983
normalized growth (locus YJL164C, strain tpk1, stronger effect = lower value): 0.967
normalized growth (locus YJL166W, strain qcr8, stronger effect = lower value): 0.993
normalized growth (locus YJL168C, strain set2, stronger effect = lower value): 0.989
normalized growth (locus YJL187C, strain SWE1 (second series), stronger effect = lower value): 0.981
normalized growth (locus YJL187C, strain SWE1, stronger effect = lower value): 0.991
normalized growth (locus YJR043C, strain POL32, stronger effect = lower value): 0.987
normalized growth (locus YJR066W, strain TOR1, stronger effect = lower value): 1.01
normalized growth (locus YJR075W, strain HOC1, stronger effect = lower value): 0.969
normalized growth (locus YKL009W, strain mrt4, stronger effect = lower value): 0.977
normalized growth (locus YKL068W, stronger effect = lower value): 0.973
normalized growth (locus YKL085W, strain MDH1 (second series), stronger effect = lower value): 0.974
normalized growth (locus YKL085W, strain MDH1, stronger effect = lower value): 0.974
normalized growth (locus YKL160W, strain elf1, stronger effect = lower value): 0.986
normalized growth (locus YKL190W, strain CNB1, stronger effect = lower value): 0.991
normalized growth (locus YKR001C, strain vps1, stronger effect = lower value): 1
normalized growth (locus YKR026C, strain gcn3, stronger effect = lower value): 0.982
normalized growth (locus YKR091W, strain srl3, stronger effect = lower value): 0.992
normalized growth (locus YLL001W, strain dnm1, stronger effect = lower value): 0.978
normalized growth (locus YLL026W, stronger effect = lower value): 0.994
normalized growth (locus YLL041C, strain sdh2, stronger effect = lower value): 0.98
normalized growth (locus YLR027C, strain aat2, stronger effect = lower value): 1
normalized growth (locus YLR039C, strain RIC1, stronger effect = lower value): 0.953
normalized growth (locus YLR058C, strain SHM2, stronger effect = lower value): 0.98
normalized growth (locus YLR102C, strain apc9, stronger effect = lower value): 0.997
normalized growth (locus YLR113W, strain HOG1, stronger effect = lower value): 0.969
normalized growth (locus YLR221C, strain rsa3, stronger effect = lower value): 0.993
normalized growth (locus YLR258W, strain gsy2, stronger effect = lower value): 0.992
normalized growth (locus YLR262C, strain YPT6 (second series), stronger effect = lower value): 0.912
normalized growth (locus YLR262C, strain YPT6, stronger effect = lower value): 0.939
normalized growth (locus YLR268W, strain sec22, stronger effect = lower value): 0.99
normalized growth (locus YLR320W, strain mms22, stronger effect = lower value): 0.987
normalized growth (locus YLR330W, strain CHS5, stronger effect = lower value): 1
normalized growth (locus YLR342W, strain FKS1 (second series), stronger effect = lower value): 1.05
normalized growth (locus YLR342W, strain FKS1, stronger effect = lower value): 0.989
normalized growth (locus YLR357W, strain rsc2, stronger effect = lower value): 0.978
normalized growth (locus YLR370C, strain arc18, stronger effect = lower value): 0.977
normalized growth (locus YLR371W, strain rom2, stronger effect = lower value): 0.994
normalized growth (locus YLR384C, strain iki3, stronger effect = lower value): 0.995
normalized growth (locus YLR418C, strain cdc73, stronger effect = lower value): 1
normalized growth (locus YML016C, strain PPZ1, stronger effect = lower value): 0.995
normalized growth (locus YML032C, strain rad52, stronger effect = lower value): 0.993
normalized growth (locus YML120C, strain ndi1, stronger effect = lower value): 0.979
normalized growth (locus YML124C, strain tub3, stronger effect = lower value): 0.974
normalized growth (locus YMR058W, strain fet3, stronger effect = lower value): 0.97
normalized growth (locus YMR078C, strain ctf18, stronger effect = lower value): 0.99
normalized growth (locus YMR125W, strain sto1, stronger effect = lower value): 0.979
normalized growth (locus YMR129W, stronger effect = lower value): 0.977
normalized growth (locus YMR205C, strain PFK2, stronger effect = lower value): 0.978
normalized growth (locus YMR223W, strain ubp8, stronger effect = lower value): 0.972
normalized growth (locus YMR231W, strain pep5, stronger effect = lower value): 0.996
normalized growth (locus YMR307W, strain GAS1, stronger effect = lower value): 1.09
normalized growth (locus YNL067W, strain RPL9B, stronger effect = lower value): 0.996
normalized growth (locus YNL071W, strain lat1, stronger effect = lower value): 0.982
normalized growth (locus YNL183C, strain NPR1, stronger effect = lower value): 0.974
normalized growth (locus YNL209W, strain ssb2, stronger effect = lower value): 0.987
normalized growth (locus YNL233W, strain BNI4, stronger effect = lower value): 0.996
normalized growth (locus YNL248C, strain rpa49, stronger effect = lower value): 0.977
normalized growth (locus YNL250W, strain rad50, stronger effect = lower value): 0.968
normalized growth (locus YNL271C, strain bni1, stronger effect = lower value): 0.979
normalized growth (locus YNL298W, strain CLA4, stronger effect = lower value): 0.975
normalized growth (locus YNL307C, strain MCK1, stronger effect = lower value): 0.986
normalized growth (locus YNL322C, strain KRE1 (second series), stronger effect = lower value): 0.991
normalized growth (locus YNR049C, strain mso1, stronger effect = lower value): 0.995
normalized growth (locus YNR052C, strain pop2, stronger effect = lower value): 0.996
normalized growth (locus YOL006C, strain TOP1, stronger effect = lower value): 1.1
normalized growth (locus YOL012C, strain htz1): 0.955
normalized growth (locus YOL147C, strain pex11, stronger effect = lower value): 0.995
normalized growth (locus YOR001W, strain rrp6, stronger effect = lower value): 0.986
normalized growth (locus YOR061W, strain CKA2, stronger effect = lower value): 0.966
normalized growth (locus YOR069W, strain VPS5, stronger effect = lower value): 0.999
normalized growth (locus YOR070C, strain gyp1, stronger effect = lower value): 0.988
normalized growth (locus YOR080W, strain dia2, stronger effect = lower value): 0.988
normalized growth (locus YOR083W, strain WHI5, stronger effect = lower value): 0.985
normalized growth (locus YOR106W, strain vam3, stronger effect = lower value): 0.976
normalized growth (locus YOR136W, strain idh2, stronger effect = lower value): 0.978
normalized growth (locus YOR144C, strain elg1, stronger effect = lower value): 0.983
normalized growth (locus YOR184W, strain ser1, stronger effect = lower value): 0.956
normalized growth (locus YOR231W, strain MKK1, stronger effect = lower value): 1.03
normalized growth (locus YOR265W, strain rbl2, stronger effect = lower value): 0.994
normalized growth (locus YOR270C, strain vph1, stronger effect = lower value): 0.933
normalized growth (locus YOR290C, strain snf2, stronger effect = lower value): 0.966
normalized growth (locus YOR316C, strain cot1, stronger effect = lower value): 0.981
normalized growth (locus YPL051W, strain arl3, stronger effect = lower value): 0.995
normalized growth (locus YPL055C, strain LGE1, stronger effect = lower value): 1.01
normalized growth (locus YPL078C, strain atp4, stronger effect = lower value): 0.986
normalized growth (locus YPL106C, strain sse1, stronger effect = lower value): 0.989
normalized growth (locus YPL240C, strain hsp82, stronger effect = lower value): 0.963
normalized growth (locus YPL241C, strain CIN2, stronger effect = lower value): 0.958
normalized growth (locus YPL256C, strain CLN2, stronger effect = lower value): 1.03
normalized growth (locus YPR119W, strain clb2, stronger effect = lower value): 0.978
normalized growth (locus YPR141C, strain kar3, stronger effect = lower value): 0.979
normalized growth (locus YPR163C, strain tif3, stronger effect = lower value): 0.981
normalized growth (locus YPR167C, strain met16, stronger effect = lower value): 1
normalized growth (strain wtn01, stronger effect = lower value): 0.981
